An excerpt weighted towards active compounds, which were near 4.2% of everything screened.
GDH-TPI counter-1: counter-screen for M. tuberculosis FBA inhibitors: GDH-TPI coupled enzymes; GDH-TPI coupled enzyme counterscreen, NADH absorbance; inhibition, % at 4.8 µM; 360,000 tested, 1.2% active; AID 588335; in the data active = inhibition above about 30%;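 also: 0% = DMSO wells and 100% = wells lacking the enzyme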
PrPC surface inh: inhibitors of human cell surface prion protein PrPC; P04156; TR-FRET read-out; inhibition, % at 13.8 µM; 370,000 tested, 0.43% active; AID 720596; in the data active = inhibition above about 24%; also: 0% = median of the test wells and 100% = reference compound wells
RecA splice inh: blocks M. tuberculosis RecA intein splicing; 290,000 tested, 0.75% active; inhibition, % (concentration not given with the values); AID 2221; cell-free RecA intein splicing, fluorescence; in the data active = inhibition above about 30%;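 also: 0% = vehicle wells and 100% = reference inhibitor control wells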
Mtb FBA inh: inhibitors of M. tuberculosis fructose-bisphosphate aldolase. P9WQA3. purified M. tuberculosis FBA, fluorescence read-out. inhibition, % at 1 µM. 360,000 tested, 2.3% active. AID 588726;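 also: 0% = vehicle and 100% = reference inhibitor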
Target sequence (P9WQA3 whole entry, looked up): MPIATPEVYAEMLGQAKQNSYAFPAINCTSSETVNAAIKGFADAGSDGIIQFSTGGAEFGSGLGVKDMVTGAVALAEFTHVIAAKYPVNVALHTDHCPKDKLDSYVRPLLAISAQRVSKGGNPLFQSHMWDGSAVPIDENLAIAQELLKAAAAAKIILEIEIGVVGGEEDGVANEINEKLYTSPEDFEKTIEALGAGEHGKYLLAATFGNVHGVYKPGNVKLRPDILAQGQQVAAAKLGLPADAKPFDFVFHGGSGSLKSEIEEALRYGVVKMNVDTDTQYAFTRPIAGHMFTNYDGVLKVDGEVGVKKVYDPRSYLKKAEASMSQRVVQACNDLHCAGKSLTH
BJeLR viability: kills HRASV12-expressing BJeLR cells. inhibition, % (concentration not given with the values). 300,000 tested, 0.17% active. AID 1554. BJeLR (HRASV12) viability, CellTiter-Glo ATP luminescence, 48 h; in the data active = inhibition above about 50%
Mtb FBA inh conf: confirmation of M. tuberculosis fructose-bisphosphate aldolase inhibitors; shares compounds with Mtb FBA inh; purified M. tuberculosis FBA, fluorescence read-out; inhibition, % at 1 µM; 5,600 tested, 78% active;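 also: 0% = vehicle wells and 100% = reference inhibitor wells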
GDH-TPI counter-2: inhibits GDH-TPI coupling enzymes, flagging Mtb FBA hits; shares compounds with Mtb FBA inh; GDH-TPI coupled enzyme counterscreen, fluorescence; inhibition, % at 1 µM; 5,600 tested, 81% active; in the data active = inhibition above about 10%
* marks the source's active call; other numbers are inactive results; nt = not tested or not shown; + = active, no number. Rule as the data show it, unless noted: active = inhibition above about 27%; inactive = the rest.

SMILES	GDH-TPI counter-1	PrPC surface inh	RecA splice inh	Mtb FBA inh	BJeLR viability	Mtb FBA inh conf	GDH-TPI counter-2
CCNC(=O)COc1ncnc2scc(-c3ccc(F)cc3)c12	-11.7	3.9	-3.2	-5.1	-10.6	nt	nt
COC(=O)C1CN(C2CC2)CCS(=O)(=O)N1Cc1cn(Cc2ccc(Cl)cc2)nn1 (stereo not given)	nt	0.1	nt	nt	nt	nt	nt
COc1ccc2c(C)c(CCC(=O)N3C[C@H]4C[C@@H](C3)c3cccc(=O)n3C4)c(=O)oc2c1	9.8	-4.7	1.9	68.0*	8.4	118.0*	128.1*
O=C(CCN1C(=O)/C(=C/c2ccc(F)cc2)SC1=S)NC1C=CS(=O)(=O)C1 (stereo not given)	13.0	-0.8	2.3	5.0	-1.1	nt	nt
CCCCCCC(=O)NC1CCCCN(Cc2ccccc2C)C1=O (stereo not given)	nt	8.0	nt	nt	nt	nt	nt
O=c1[nH][nH]c(-c2ccccc2O)c1C(C[N+](=O)[O-])c1ccc(Br)cc1 (stereo not given)	0.0	2.7	13.5	-0.8	-1.7	nt	nt
Cc1ccccc1NC(=O)c1cccc2c1-c1ccccc1C2=O	nt	-5.3	nt	nt	nt	nt	nt
Cc1c(C)c2ccc(OCC(=O)N3CCOCC3)c(C)c2oc1=O	8.2	-0.1	0.0	81.3*	-7.0	-0.3	-4.4
Cc1ccc(C)c(NS(=O)(=O)c2ccc(NC(=O)CSc3ccc(Cl)cc3)cc2)c1	-8.4	-0.8	0.9	-3.4	-6.0	nt	nt
CC1(C)OC(=CC=Nc2ccc(Cl)cc2)OC1(C)C	20.0	-2.3	-6.6	48.8*	-2.0	+	+
CC1(c2ccc3ccccc3c2)NC(=O)N(CC(=O)N2CCC(C(N)=O)CC2)C1=O (stereo not given)	1.4	-3.6	-0.9	54.4*	-2.6	95.8*	63.4*
CC(C)n1cc(-c2ccc(Cl)cc2)cc(C#N)c1=O	8.2	1.2	5.0	3.5	-7.3	nt	nt
Cc1ccc(-c2cc(C(=O)N3CCN(c4ccccc4O)CC3)c3ccccc3n2)o1	7.3	-0.6	-1.7	38.1*	4.6	106.4*	103.4*
O=C(O)/C=C/c1ccc(S(=O)(=O)Nc2ccccc2C(=O)Nc2ccc(F)cc2)cc1	14.9	-3.1	0.7	-2.0	-9.9	nt	nt
Cc1cc(Oc2nc3ccccn3c(=O)c2/C=C(\C#N)C(=O)NC2CCS(=O)(=O)C2)ccc1Cl (stereo not given)	2.3	-4.1	nt	44.8*	-10.1	139.4*	112.7*
Cc1cccc(NC(=S)Nc2cccc(C)n2)n1	12.0	1.0	1.8	91.0*	1.7	8.6	-3.2
COc1ccc(CCNc2cc(C)nc3c(-c4ccc(Cl)cc4)cnn23)cc1OC	4.7	5.1	10.2	33.9*	-2.5	41.8*	34.0*
Cc1ccc(NS(=O)(=O)c2ccc(NC(=O)C(C)Sc3ccc(Cl)cc3)cc2)c(C)c1 (stereo not given)	2.0	0.0	6.3	81.5*	-5.1	1.6	-3.4
COCCCNC(=O)c1cc2c(-c3ccc(Cl)cc3)nn(C)c2s1	19.7	-8.0	3.8	74.0*	0.1	76.8*	73.1*
Cc1cccn2c(=O)c3cc(C(=O)NCc4ccco4)c(=N)n(C4CCCC4)c3nc12	12.7	-12.5	-60.9	90.5*	5.7	77.7*	63.4*
Cc1nc(CNS(=O)(=O)c2ccc(Br)cc2)cs1	0.4	-2.7	-1.0	-1.4	5.0	nt	nt
CC(C)[C@H]1/C(=C/C2CC2)N2C(=O)C[C@H](c3ccccc3)N=C2N1C	nt	-0.8	nt	nt	nt	nt	nt
CNC(=O)c1cccn(Cc2ccc(C(F)(F)F)cc2)c1=O	4.7	-4.1	-1.6	28.8*	0.0	68.0*	42.6*
CC1(C)Cc2c(c(N3CCCC3)nc3sc(C(=O)Nc4ccccc4)c(N)c23)CO1	29.3	8.8	2.8	33.7*	0.7	+	+
Cc1cc(=O)[nH]c(N/N=C/c2ccc(Cl)cc2Cl)n1	4.6	-5.7	-3.2	2.9	-10.2	nt	nt
SMILES	GDH-TPI counter-1	PrPC surface inh	RecA splice inh	Mtb FBA inh	BJeLR viability	Mtb FBA inh conf	GDH-TPI counter-2
CC(=O)N(c1nc2ccccc2s1)N1C(=O)c2ccccc2C1=O	nt	-5.4	nt	nt	nt	nt	nt
O=C(NCc1ccco1)C1CCCN(S(=O)(=O)c2ccc(F)cc2)C1 (stereo not given)	nt	13.0	nt	nt	nt	nt	nt
O=C(O)COc1ccc(-c2nc(-c3ccccc3)c(-c3ccccc3)[nH]2)cc1	11.2	6.6	-9.0	97.8*	-7.0	85.9*	73.2*
COC(=O)[C@]12C[C@H](CC(=O)NCCCN3CCCC3=O)C(=O)N(Cc3ccc4c(c3)OCO4)C1=C[C@H](C(C)C)O[C@@H]2C1CC1	nt	-10.2	nt	nt	nt	nt	nt
CC(=O)NC1CCCCN(Cc2cccc(F)c2)C1=O (stereo not given)	nt	0.0	nt	nt	nt	nt	nt
CCOC(=O)c1[nH]c2ccc(OC)cc2c1NC(=O)c1ccccc1C(=O)O	1.1	-3.9	-4.3	30.2*	-1.5	31.2*	31.4*
CC(C)c1ccc(Oc2cccc3c2S(=O)(=O)N([C@H](C)c2ccccc2)C[C@@H](COCc2ccccc2)O3)cc1	nt	2.7	nt	nt	nt	nt	nt
Cc1cc(NCCO)c2cc(O)ccc2n1	14.6	-8.6	-57.5	90.4*	-14.3	105.4*	126.6*
